We go through 1 compound from the supplement of paper PMC4206461.

Each structure is given as a SMILES string.

The experiment has as its system Pseudomonas aeruginosa PA14 dppA1-A5 penta mutant + pBBR5.DppA1 (PA14_58350). The experiment in a line: respiration area under curve with compound as sole nitrogen source, 24 h (OmniLog AUC (arbitrary units)); higher = more respiration / better utilisation as nitrogen source, active = 2000 or more. Particulars: plate: PM8. As for the experimental part: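 Biolog Phenotype MicroArray plates PM6-PM8: each di/tripeptide is the sole nitrogen source. Tetrazolium reduction was read in the OmniLog for 24 h at 37°C and summarised as area under the respiration curve (arbitrary units). Values below 2000 count as no respiration. Strain is the SBP penta mutant complemented with DppA1 on a plasmid under its native promoter. Lys/His/Cys peptides are excluded.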
In the case of `N[C@@H](Cc1ccc(O)cc1)C(=O)NCC(=O)NCC(=O)O`, the “respiration area under curve” value was 9440 (active).
